A selection: hits, their analogues and other compounds. The true share with any hit is near 2.8%.
PI5P4K alpha inh = qHTS for Inhibitors of phosphatidylinositol 5-phosphate 4-kinase (PI5P4K). Phosphatidylinositol 5-phosphate 4-kinase type-2 alpha (Homo sapiens), P48426. PI5P4Kalpha enzyme, ADP-Glo luminescence, 60 min; stronger effect = lower value. max response, %. hit rate 1.2% among 330,000; active = max response of -50% or lower; inconclusive = between -30% and -50%; inactive = -30% or higher; also: value at the top dose of about 77 µM; % is scaled to controls: 0 for no effect and ±100 for the full control effect
Target sequence (P48426 whole entry, looked up): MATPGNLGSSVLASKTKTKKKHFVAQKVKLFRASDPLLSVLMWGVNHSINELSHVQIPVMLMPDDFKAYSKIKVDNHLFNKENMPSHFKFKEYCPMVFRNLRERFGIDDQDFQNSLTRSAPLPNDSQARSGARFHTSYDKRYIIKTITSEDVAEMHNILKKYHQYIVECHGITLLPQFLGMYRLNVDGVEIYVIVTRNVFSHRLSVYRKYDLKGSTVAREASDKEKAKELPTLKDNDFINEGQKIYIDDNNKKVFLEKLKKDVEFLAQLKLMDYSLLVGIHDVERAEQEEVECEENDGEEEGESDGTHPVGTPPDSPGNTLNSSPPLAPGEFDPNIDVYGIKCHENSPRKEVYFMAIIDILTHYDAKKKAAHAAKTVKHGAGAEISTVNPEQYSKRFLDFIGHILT
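qHTS, 1536-well: enzyme/substrate mix, compound by pin tool, 5 microM ATP final; RT 60 min; ADP-Glo reagents 1 (45 min) then 2 (30 min); luminescence.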
Pol iota inh = qHTS for Inhibitors of Polymerase Iota; DNA polymerase iota (Homo sapiens), Q9UNA4; Pol iota fluorescent replication assay, 10 min; Potency, µM (highest dose often 115 µM), for inactives: at the highest dose activity, negative = inhibition, usual class: inhibitors; hit rate 1% among 390,000; AID 588590, 2011; also: potency is read from the fitted curve at half-maximal effect
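Pol iota at 10 nM preincubated 15 min with compounds at room temperature; reaction started with fluorescent substrate, 50 nM final. Fluorescence read kinetically at 0 and 10 min; buffer-only wells as negative control.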
Pol kappa inh-1 = qHTS for Inhibitors of Polymerase Kappa; Potency, µM (top dose mostly 107 µM), for inactives: at the top dose activity, negative = inhibition, actives largely listed as inhibitors; purified Pol kappa, fluorescent DNA synthesis assay, 10 min; hit rate 0.53% among 400,000; DNA polymerase kappa (Homo sapiens), Q9UBT6; AID 588579, 2011; also: potency is read from the fitted curve at half-maximal effect; % is scaled to controls: 0 for no effect and ±100 for the full control effect
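First, compounds were pin-transferred onto 10 nM Pol kappa. After 15 min at room temperature, substrate was added to 50 nM final. Fluorescence was then measured kinetically at 0 and 10 min.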
WRN helicase inh-1 = qHTS for Inhibitors of WRN Helicase | hit rate 0.46% among 360,000 | WRN helicase unwinding, fluorescent forked duplex, kinetic | Bifunctional 3'-5' exonuclease/ATP-dependent helicase WRN (Homo sapiens), Q14191 | Potency, µM (top dose mostly 114 µM), inactives show at the highest dose activity change, negative = inhibition, most hits filed as inhibitors; also: potency is read from the fitted curve at half-maximal effect; % is scaled to controls: 0 for no effect and ±100 for the full control effect; nearly all actives have a fitted effect of over 55% in size
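Primary qHTS, 1536-well format. 20 nM WRN + compound, 15 min RT; start with 100 nM forked fluorophore/quencher duplex, 2 mM ATP (final); kinetic read ex 525/em 598 nm.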
Pol beta inh = qHTS Assay for Inhibitors of DNA Polymerase Beta | P06746 | Pol beta primer extension/strand displacement, fluorescence kinetic | Potency, µM (doses to about 114 µM), for the others: top-dose activity change, negative = inhibition, hits mostly inhibitors | hit rate 1.3% among 340,000 | AID 485314, 2010; also: potency is read from the fitted curve at half-maximal effect; % is scaled to controls: 0 for no effect and ±100 for the full control effect
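Homogeneous kinetic assay of primer extension and strand displacement by 10 nM Pol beta, preincubated 15 min at room temperature with compound before 50 nM substrate (final) was added. Read at 0 and 10 min; four-parameter Hill fit.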
Pol eta inh-1 = qHTS for Inhibitors of Polymerase Eta; recombinant Pol eta, fluorescent DNA replication assay; Potency, µM (series often up to 114 µM), inactives show top-dose activity change, negative = inhibition, actives largely listed as inhibitors; hit rate 1.2% among 390,000; also: potency is read from the fitted curve at half-maximal effect; % is scaled to controls: 0 for no effect and ±100 for the full control effect
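Fluorescent replication assay: 50 nM final substrate added after a 15 min room-temperature compound preincubation with 10 nM enzyme. Signal taken at 0 min and again at 10 min.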
TbPGK inh = qHTS for inhibitors of Phosphogylcerate Kinase: Hit Validation Screen. Potency, µM (doses to about 57.5 µM), without a hit: at the top dose activity change, negative = inhibition, most hits filed as inhibitors. AID 686980, 2013. TbPGK coupled GAPDH assay, Kinase-Glo luminescence. hit rate 79% among 500. shares compounds with Pol kappa inh-1; also: potency is read from the fitted curve at half-maximal effect; % is scaled to controls: 0 for no effect and ±100 for the full control effect; nearly all actives have a fitted effect of over 65% in size
POLI cherry-pick = qHTS for Inhibitors of Polymerase Iota: Confirmatory Assay for Cherry-picked Compounds. shares compounds with Pol kappa inh-1. Pol iota primer extension, TAMRA/BHQ fluorescence. Potency, µM, actives largely listed as inhibitors. hit rate 77% among 1,500. AID 720496, 2013; also: potency is read from the fitted curve at half-maximal effect
Pol kappa inh-2 = qHTS for Inhibitors of Polymerase Kappa: Confirmatory Assay for Cherry-picked Compounds; purified Pol-kappa, fluorescent strand-displacement substrate; hit rate 76% among 920; AID 720501, 2013; shares compounds with Pol eta inh-1; Potency, µM, actives largely listed as inhibitors; also: potency is read from the fitted curve at half-maximal effect
Pol eta inh-2 = qHTS for Inhibitors of Polymerase Eta: Confirmatory Assay for Cherry-picked Compounds | shares compounds with Pol eta inh-1 | Potency, µM, hits mostly inhibitors | hit rate 64% among 2,600 | Pol eta primer extension, TAMRA/BHQ fluorescence, 10 min; also: potency is read from the fitted curve at half-maximal effect
WRN helicase inh-2 = qHTS for Inhibitors of WRN Helicase: Confirmatory Assay for Cherry-picked Compounds; shares compounds with WRN helicase inh-1; WRN helicase DNA unwinding, fluorescence kinetic; Potency, µM (titrated, usually from 57.1 µM), inactives show at the highest dose activity, negative = inhibition, hits mostly inhibitors; hit rate 63% among 610; also: potency is read from the fitted curve at half-maximal effect; nearly all actives have a fitted effect of over 65% in size
TO DNA binding = qHTS for Inhibitors of WRN Helicase: Thiazole Orange DNA Binding Counterscreen; hit rate 10% among 610; shares compounds with WRN helicase inh-1; thiazole orange DNA binding displacement, fluorescence; Potency, µM (top dose mostly 57.1 µM), inactives show top-dose activity change, negative = inhibition, usual class: inhibitors;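 also: drop in dye fluorescence marks compound binding to DNA; potency is read from the fitted curve at half-maximal effect; % is scaled to controls: 0 for no effect and ±100 for the full control effect; nearly all actives have a fitted effect of over 60% in size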
BLM counter = qHTS for Inhibitors of WRN Helicase: BLM Helicase Counterscreen for WRN Inhibitors; hit rate 60% among 610; shares compounds with WRN helicase inh-1; Recombinant BLM helicase DNA unwinding, red fluorescence; Potency, µM (top dose mostly 57.1 µM), inactives show at the top dose activity change, negative = inhibition, actives largely listed as inhibitors; also: potency is read from the fitted curve at half-maximal effect; nearly all actives have a fitted effect of over 60% in size
ADP-Glo counter = qHTS for Inhibitors of PI5P4K: ADP-Glo counter assay; shares compounds with PI5P4K alpha inh; ADP-Glo detection counter-screen, luciferase luminescence, no enzyme; Potency, µM (top dose mostly 76.9 µM), for the others: top-dose activity change, negative = inhibition, hits mostly inhibitors; 1,100 tested, under 10 active
* marks the source's active call; other numbers are inactive results; [ ] = dose if it differs, or a comment. Unless noted, calls follow the shape of the dose curve; as a rule, active = well fitted curve in the direction sought with a large enough effect; inconclusive = small, poorly fitted or top-dose-only effect, or another doubt; inactive = no such curve, though single readings can be large; an effect the other way counts as inactive or inconclusive.

How did Cc1cc(Cl)ccc1Nc1nc(NCc2ccco2)nc2nccnc12 do in these assays?
Pol iota inh: 1%; Pol kappa inh-1: -7%

Results for COc1ccc(C(=O)NC(=S)Nc2ccc3oc(=O)ccc3c2)cc1OC ?
PI5P4K alpha inh: -3; Pol iota inh: 4%; Pol kappa inh-1: 10%; WRN helicase inh-1: 11%; Pol beta inh: 3%; Pol eta inh-1: -11%

What do the screens show for `Cc1cccc(N2CCN(C(=O)CCn3c(=O)c4cccn4c4cccnc43)CC2)c1C`?
Pol iota inh: 8%; Pol kappa inh-1: -10%; Pol beta inh: 41%; Pol eta inh-1: -12%

Results for COc1ccc(NC(=O)CN(C)C(=O)c2cccc(-n3cccc3)c2)cc1 ?
PI5P4K alpha inh: -62*; Pol iota inh: 13µM*; Pol kappa inh-1: 45µM*; WRN helicase inh-1: 45µM*; Pol eta inh-1: 11µM*; POLI cherry-pick: 30*; Pol eta inh-2: 67*; ADP-Glo counter: -3%

What do the screens show for `Cc1cccc(NC(=O)CNC(=O)c2cccc(-n3cccc3)c2)c1C`?
PI5P4K alpha inh: -80*; Pol iota inh: 7.9µM*; Pol kappa inh-1: 32µM*; WRN helicase inh-1: inconclusive; Pol eta inh-1: 3.2µM*; POLI cherry-pick: 9.5*; Pol eta inh-2: 9.5*; ADP-Glo counter: -10%

What do the screens show for `O=C(/C=C/c1ccco1)Nc1ccccc1C(=O)O`?
PI5P4K alpha inh: -28; Pol iota inh: inconclusive; Pol kappa inh-1: 79µM*; WRN helicase inh-1: inconclusive; Pol beta inh: 13µM*; Pol eta inh-1: 10µM*; POLI cherry-pick: 30*; Pol kappa inh-2: 7.5*; Pol eta inh-2: 24*

What do the screens show for `COC(=O)C1CCN(C(=O)c2cc(-c3ccco3)nc3ccccc23)CC1`?
PI5P4K alpha inh: -82*; Pol iota inh: inconclusive; Pol kappa inh-1: 22µM*; WRN helicase inh-1: 50µM*; Pol eta inh-1: 8.9µM*; TbPGK inh: 13µM*; POLI cherry-pick: 8.4*; Pol kappa inh-2: 9.5*; Pol eta inh-2: 15*; ADP-Glo counter: -3%

What do the screens show for `CCOC(=O)c1sc(NC(=O)c2nc3ncccn3n2)c(C(=O)OC)c1C`?
Pol iota inh: -4%; Pol kappa inh-1: -16%; Pol beta inh: 16%; Pol eta inh-1: -10%

How did CCCCCCNC(=O)c1cc(-c2ccco2)nc2ccccc12 do in these assays?
PI5P4K alpha inh: -86*; Pol iota inh: inconclusive; Pol kappa inh-1: 50µM*; WRN helicase inh-1: 40µM*; Pol beta inh: 7.9µM*; Pol eta inh-1: 13µM*; POLI cherry-pick: 27*; Pol eta inh-2: 30*; WRN helicase inh-2: inconclusive; TO DNA binding: -23%; BLM counter: 17µM*; ADP-Glo counter: -9%

What do the screens show for `O=C(Nc1ccc(F)cc1F)c1cc(-c2ccco2)nc2ccccc12`?
PI5P4K alpha inh: inconclusive; Pol iota inh: 19%; Pol kappa inh-1: -11%; WRN helicase inh-1: -31%; Pol beta inh: 5%; Pol eta inh-1: 1%

How did CCOC(=O)c1c(C)n(-c2ccc(OC)cc2)c2ccc(OC(=O)COc3ccccc3)cc12 do in these assays?
Pol iota inh: 16%; Pol kappa inh-1: -4%; Pol beta inh: -10%; Pol eta inh-1: -23%

Results for Cn1c(SCc2ccc(F)cc2)nc2ccc(C(=O)NCc3ccc(F)cc3)cc21 ?
Pol iota inh: inconclusive; Pol kappa inh-1: 0%; Pol beta inh: 20%; Pol eta inh-1: -8%

Results for CC(C)(C)n1ncc2c(=O)n(Cc3c(Cl)ccc(Cl)c3Cl)cnc21 ?
Pol iota inh: -24%; Pol kappa inh-1: 8%

What do the screens show for `O=C(COC(=O)Cc1ccc(Cl)cc1)NCc1ccco1`?
PI5P4K alpha inh: -8; Pol iota inh: 22µM*; Pol kappa inh-1: 79µM*; WRN helicase inh-1: inconclusive; Pol eta inh-1: 8.9µM*; POLI cherry-pick: 19*; Pol kappa inh-2: 11*; Pol eta inh-2: 19*

Screening data as filed in PubChem.
